Compound activity: PubChem, National Center for Advancing Translational Sciences (NCATS)
Hits are enriched below; roughly 19% of the tested compounds scored in any of these assays.
DT40 TDP1 CPT: qHTS for Inhibitors of human tyrosyl-DNA phosphodiesterase 1 (TDP1): qHTS in cells in presence of CPT | actives 12% (n = 420,000) | chicken DT40 Tdp1-/-;hTDP1 cells + 20 nM CPT, ATP luminescence, 48 h | Potency, µM (top dose mostly 46.2 µM), for the others: at the highest dose activity change, negative = growth inhibition, hits mostly inhibitors; note: potency is the fitted concentration of half-maximal effect; nearly all actives have a fitted effect of over 55% in size
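Chicken DT40 Tdp1-/- cells complemented with human TDP1, 400 cells/well, exposed to compounds plus 20 nM camptothecin for at least 48 h at 37 C; viability read as ATP content by CellTiter-Glo luminescence.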
TDP1 cell noCPT: qHTS for Inhibitors of human tyrosyl-DNA phosphodiesterase 1 (TDP1): qHTS in cells in absence of CPT. AID 686978, 2013. actives 15% (n = 420,000). DT40 Tdp1-/- hTDP1 cells, no CPT, ATP luminescence, 48 h. Potency, µM (top dose mostly 46.2 µM), without a hit: at the top dose activity change, negative = growth inhibition, most hits filed as inhibitors; note: potency is the fitted concentration of half-maximal effect; nearly all actives have a fitted effect of over 55% in size
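DT40 Tdp1-/-;hTDP1 cells, no CPT (DMSO vehicle only), 400 cells/well; compounds pin-transferred; ≥48 hr, 37 °C; CellTiter-Glo 30 min RT dark, luminescence read.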
HT1080NT lethal: qHTS for induction of synthetic lethality in tumor cells producing 2HG: qHTS for the HT-1080-NT fibrosarcoma cell line | actives 1.6% (n = 360,000) | Potency, µM (series often up to 46.1 µM), for the others: at the highest dose activity, negative = less viability, most hits filed as cytotoxic | HT-1080-NT fibrosarcoma viability, CellTiter-Glo ATP luminescence, 48 h;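 note: NT is the 2HG producing partner of a matched IDH1 knockdown line; potency is the fitted concentration of half-maximal effect; 0% = DMSO-treated cells and -100% = media-only wells without cells; nearly all actives have a fitted effect of over 55% in size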
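HT-1080-NT fibrosarcoma cells (2HG-overproducing), 750 cells/well in RPMI with 5% FBS, dosed after 2 h and incubated 48 h at 37C. CellTiter-Glo luminescence normalized to DMSO and no-cell wells; concentration-response curves fitted and classed.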
HT1080 IDH1KD tx: qHTS for induction of synthetic lethality in tumor cells producing 2HG: qHTS for the HT-1080-IDH1KD cell line | HT-1080 IDH1 knockdown viability, ATP luminescence, 48 h | Potency, µM (highest dose often 46.1 µM), for inactives: at the top dose activity, negative = toxicity, most hits filed as cytotoxic | actives 2% (n = 360,000);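 note: potency is the fitted concentration of half-maximal effect; 0% = DMSO wells and -100% = cell-free medium wells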
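Assay cells: HT-1080 with IDH1 knockdown, 750 per well, RPMI/5% FBS. Exposure: 48 h at 37 °C following 2 h pre-incubation. Read: CellTiter-Glo luminescence; fitted concentration-response, curve class assigned.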
IL1B secr inh: qHTS for Inhibitors of Inflammasome Signaling: IL-1-beta AlphaLISA Primary Screen; AID 743279, 2014; activity change, % at 57.5 µM; THP-1 LPS/ATP IL-1B secretion, AlphaLISA, 16 h; hits give low values; actives 4.7% (n = 360,000); in the data active = activity change below about -50%; inconclusive = mostly about -30% to -49%
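THP-1 cells pretreated 1 hr with compounds (up to 57.5 uM final), then stimulated with LPS (250 ng/mL final) plus ATP (1.25 mM final); secreted IL-1B measured by AlphaLISA after 16 hr, decreased signal indicating inhibition.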
* marks the source's active call; other numbers are inactive results; ? = inconclusive; / = not tested or not shown. Unless noted, calls come from the whole dose curve; as a rule, active = well fitted curve in the direction sought with a large enough effect; inconclusive = small, poorly fitted or top-dose-only effect, or another doubt; inactive = no such curve, though single readings can be large; an effect the other way counts as inactive or inconclusive. Unless noted, % is set by controls: 0 for no effect and ±100 for the full control effect.

SMILES	DT40 TDP1 CPT	TDP1 cell noCPT	HT1080NT lethal	HT1080 IDH1KD tx	IL1B secr inh
CC1CN(C(=O)N2CCC(C(=O)N3CCN(c4ccccc4)CC3)CC2)c2cc(Cl)ccc2O1 (configuration not stated)	13µM*	13µM*	/	/	/
CCN(CC)C(=S)SCC(=O)Nc1ncc2c(n1)CC(C)(C)CC2=O	2%	-6%	0%	4%	/
O=C(c1ccccc1)c1ccc(-n2cnnc2)c([N+](=O)[O-])c1	?	?	1%	-7%	-78*
O=C1NC(=S)S/C1=C\C=C\c1ccc([N+](=O)[O-])o1	1.6µM*	2.3µM*	5.8µM*	5.2µM*	-98*
O=C(NCC1CCCO1)c1cc(-c2ccccc2)on1 (configuration not stated)	?	?	-18%	?	-80*
Cc1ccc(NC(=O)C2CCCN(c3ncnc4c3nc3n4CCCCC3)C2)cc1Cl (configuration not stated)	?	21µM*	-27%	?	33
COc1ccccc1C(=O)C1CCCN(C(=O)c2snnc2C)C1 (configuration not stated)	?	-15%	0%	8%	3
CCOc1ccc(S(=O)(=O)N(C)c2ccc(OCC(=O)NCc3ccc(C(=O)OC)cc3)cc2)cc1	-3%	-54%	-2%	-17%	21
O=C(NCc1cccs1)c1ccc(CSc2nc3cccnc3n2Cc2ccccc2)cc1	?	15µM*	/	/	/
COc1ccc(CCNC(=O)c2ccc(CNc3nc(=S)[nH]c4ccccc34)cc2)cc1OC	15µM*	?	-15%	-13%	6
CN(C)C1CN(Cc2cn(Cc3cccc(C(F)(F)F)c3)nn2)S(=O)(=O)C1 (configuration not stated)	-4%	-11%	18%	3%	9
CCOCN(C(=O)Cn1cnc2cc(C)c(C)cc21)c1c(C)cccc1CC	21µM*	16µM*	/	/	/
OCC1(CCCc2ccccc2)CCN(C2CCC2)CC1	-25%	11%	-7%	-13%	-54*
O=S(=O)(Nc1ccncc1)c1ccc(Cl)cc1	-18%	-4%	-11%	3%	-3
O=C(/C=C/c1ccc(Cl)cc1Cl)Nc1cccc(S(=O)(=O)NC2=NCCC2)c1	16µM*	?	-9%	?	?
CCN(CC)c1ccc(/C=C(/C#N)c2nc3ccccc3[nH]2)c(OC(C)C)c1	18µM*	12µM*	?	?	3
Cc1c(S(=O)(=O)Nc2ccc(Oc3ccccc3)cc2)c(=O)n(C)c(=O)n1C	-1%	-5%	-1%	-1%	12
NC1=CC(=O)C(=O)c2ccccc21	23µM*	16µM*	-16%	-20%	?
CCN(CCN(C)C)C(=O)Cn1ncc2c([nH]c3ccc(C)cc32)c1=O	0%	-20%	/	/	/
O=C(NCc1cccc(Cl)c1)c1c2c(nc3ccccc13)C(=O)N(C1CCCCC1)C2	15µM*	10µM*	/	/	/
CC1=C(C(=O)OCc2ccccc2)C(c2ccc3c(c2)OCO3)NC(=O)N1CCCC(=O)O (configuration not stated)	?	0.15µM*	-2%	0%	49
Cc1ccccc1-c1nc(CN2CCCC(C(=O)NCc3cccnc3)C2)c(C)o1 (configuration not stated)	23µM*	16µM*	-7%	-13%	-5
COc1ccc(Nc2nc3ccc(Cl)cc3n3nnnc23)cc1OC	?	16µM*	/	/	/
Cn1c(-c2cccc(Br)c2)cnc1NCc1ccccc1O	5%	?	-16%	?	-69*
Cc1sc(-n2c(C)cc(/C=N/n3cnnc3)c2C)c(C#N)c1C	16µM*	21µM*	-21%	?	0
Cc1cc(C(=O)N(Cc2cc3cc4c(cc3nc2N2CCOCC2)CCC4)CC2CCCO2)c(=O)[nH]c1C (configuration not stated)	5%	-5%	/	/	/
